{"source": "paper PMC7862700", "about": "“An all-to-all approach to the identification of sequence-specific readers for epigenetic DNA modifications on cytosine”", "test_in_all_cases": "DAPPL (digital affinity profiling via proximity ligation, sequencing); 10 mM Tris-HCl pH 7.5, 50 mM NaCl, 1 mM DTT, 4% glycerol, room temperature, 30 min; GST-TFs on glutathione beads, 16-mer random dsDNA library, 0.1% formaldehyde crosslink after washing; high values mean tight binding", "details_in_all_cases": "protein: recombinant; tags: N-terminal GST; dsDNA, one strand shown", "key": {"ELK1": {"biological_target": "T1, ELK1 (Homo sapiens, UniProt P19419 1-428)", "T1 sequence": "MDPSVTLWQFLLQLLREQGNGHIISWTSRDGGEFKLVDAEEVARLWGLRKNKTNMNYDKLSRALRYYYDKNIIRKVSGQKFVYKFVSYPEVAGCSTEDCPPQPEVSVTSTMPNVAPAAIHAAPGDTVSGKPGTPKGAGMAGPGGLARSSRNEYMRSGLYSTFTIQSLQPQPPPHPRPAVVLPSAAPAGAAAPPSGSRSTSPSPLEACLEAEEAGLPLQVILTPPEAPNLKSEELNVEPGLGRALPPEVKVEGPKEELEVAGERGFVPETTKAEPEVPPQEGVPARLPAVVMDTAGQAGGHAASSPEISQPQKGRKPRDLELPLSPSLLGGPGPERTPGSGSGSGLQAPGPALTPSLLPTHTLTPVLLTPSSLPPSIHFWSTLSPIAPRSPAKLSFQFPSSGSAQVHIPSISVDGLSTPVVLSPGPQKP", "how_it_was_run": "(§1)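 Sequencing on an Illumina NextSeq500 followed washing, crosslinking with 0.1% formaldehyde, proximity ligation (BsaI/T4 ligase, 1 h, 37 °C) and PCR amplification of pools that had been incubated for 30 min at room temperature with 200 nmole of a random double-stranded 16-mer DNA library in Tris/NaCl/DTT/glycerol buffer. Each pool held DNA-barcoded human transcription factors, expressed in yeast as GST fusions and captured on glutathione beads, plus a tag-only sample. Binding signal is a hexamer's read frequency for a factor divided by its frequency in the tag-only sample.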"}, "ELF1": {"biological_target": "ELF1 (Homo sapiens, UniProt P32519 1-619)", "sequence (P32519 whole entry)": "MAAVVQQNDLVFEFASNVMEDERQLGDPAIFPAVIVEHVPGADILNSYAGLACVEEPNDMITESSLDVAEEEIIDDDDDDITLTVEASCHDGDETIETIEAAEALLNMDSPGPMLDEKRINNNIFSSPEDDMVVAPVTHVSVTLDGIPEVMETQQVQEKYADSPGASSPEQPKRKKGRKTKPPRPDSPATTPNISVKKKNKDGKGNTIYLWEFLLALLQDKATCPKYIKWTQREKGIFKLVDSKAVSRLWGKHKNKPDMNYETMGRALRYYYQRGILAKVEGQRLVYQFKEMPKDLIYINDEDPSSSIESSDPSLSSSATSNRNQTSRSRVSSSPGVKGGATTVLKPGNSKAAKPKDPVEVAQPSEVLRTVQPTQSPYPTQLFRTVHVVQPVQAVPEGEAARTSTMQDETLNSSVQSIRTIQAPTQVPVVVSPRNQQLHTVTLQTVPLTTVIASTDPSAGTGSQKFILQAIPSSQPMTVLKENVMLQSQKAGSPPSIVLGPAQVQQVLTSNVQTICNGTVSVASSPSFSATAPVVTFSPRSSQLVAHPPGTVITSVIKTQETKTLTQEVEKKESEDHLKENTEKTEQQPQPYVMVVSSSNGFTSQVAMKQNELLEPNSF", "how_it_was_run": "as §1"}, "EHF": {"biological_target": "T2, EHF (Homo sapiens, UniProt Q9NZC4 1-300)", "T2 sequence": "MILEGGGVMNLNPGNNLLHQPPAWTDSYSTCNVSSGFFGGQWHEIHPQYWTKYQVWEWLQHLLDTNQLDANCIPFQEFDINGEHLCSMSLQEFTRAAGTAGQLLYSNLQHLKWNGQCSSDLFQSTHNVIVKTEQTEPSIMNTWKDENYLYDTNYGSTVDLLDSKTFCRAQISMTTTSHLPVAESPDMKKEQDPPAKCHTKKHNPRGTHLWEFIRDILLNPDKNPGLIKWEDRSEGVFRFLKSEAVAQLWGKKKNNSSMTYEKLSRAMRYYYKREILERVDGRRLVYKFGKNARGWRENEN", "how_it_was_run": "as §1"}, "SPI1": {"biological_target": "SPI1 (Homo sapiens, UniProt P17947 1-270)", "how_it_was_run": "as §1"}, "ELK3": {"biological_target": "T3, ELK3 (Homo sapiens, UniProt P41970 1-407)", "T3 sequence": "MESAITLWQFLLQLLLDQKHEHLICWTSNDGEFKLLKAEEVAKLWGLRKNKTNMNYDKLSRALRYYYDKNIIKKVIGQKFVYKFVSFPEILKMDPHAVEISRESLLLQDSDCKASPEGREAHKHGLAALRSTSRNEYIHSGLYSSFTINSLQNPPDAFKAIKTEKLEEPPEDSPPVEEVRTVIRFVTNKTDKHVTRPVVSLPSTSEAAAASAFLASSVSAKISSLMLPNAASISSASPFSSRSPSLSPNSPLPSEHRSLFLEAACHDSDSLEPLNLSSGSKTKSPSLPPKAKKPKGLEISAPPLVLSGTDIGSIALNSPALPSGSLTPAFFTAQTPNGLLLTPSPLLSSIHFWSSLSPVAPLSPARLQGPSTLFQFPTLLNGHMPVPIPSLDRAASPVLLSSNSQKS", "how_it_was_run": "as §1"}, "ELF4": {"biological_target": "ELF4 (Homo sapiens, UniProt Q99607 1-663)", "sequence (Q99607 whole entry)": "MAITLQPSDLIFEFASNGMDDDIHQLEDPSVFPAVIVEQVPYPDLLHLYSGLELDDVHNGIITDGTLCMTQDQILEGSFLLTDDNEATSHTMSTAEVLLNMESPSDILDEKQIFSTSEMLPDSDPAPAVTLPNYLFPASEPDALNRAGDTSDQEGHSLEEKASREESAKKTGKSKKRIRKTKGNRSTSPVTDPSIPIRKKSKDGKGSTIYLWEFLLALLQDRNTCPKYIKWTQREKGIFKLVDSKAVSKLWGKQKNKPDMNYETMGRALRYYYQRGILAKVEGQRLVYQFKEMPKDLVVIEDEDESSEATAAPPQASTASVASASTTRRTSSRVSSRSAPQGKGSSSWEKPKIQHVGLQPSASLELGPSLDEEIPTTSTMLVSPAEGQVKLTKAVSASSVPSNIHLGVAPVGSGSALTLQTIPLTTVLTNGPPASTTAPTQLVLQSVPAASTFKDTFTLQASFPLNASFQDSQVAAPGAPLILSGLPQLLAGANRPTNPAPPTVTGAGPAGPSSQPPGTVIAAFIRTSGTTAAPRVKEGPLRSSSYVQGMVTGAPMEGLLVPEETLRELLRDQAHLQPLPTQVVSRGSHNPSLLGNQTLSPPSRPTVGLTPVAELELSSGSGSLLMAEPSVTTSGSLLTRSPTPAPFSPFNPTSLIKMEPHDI", "how_it_was_run": "as §1"}, "ELK4": {"biological_target": "T4, ELK4 (Homo sapiens, UniProt P28324-2 1-405)", "T4 sequence": "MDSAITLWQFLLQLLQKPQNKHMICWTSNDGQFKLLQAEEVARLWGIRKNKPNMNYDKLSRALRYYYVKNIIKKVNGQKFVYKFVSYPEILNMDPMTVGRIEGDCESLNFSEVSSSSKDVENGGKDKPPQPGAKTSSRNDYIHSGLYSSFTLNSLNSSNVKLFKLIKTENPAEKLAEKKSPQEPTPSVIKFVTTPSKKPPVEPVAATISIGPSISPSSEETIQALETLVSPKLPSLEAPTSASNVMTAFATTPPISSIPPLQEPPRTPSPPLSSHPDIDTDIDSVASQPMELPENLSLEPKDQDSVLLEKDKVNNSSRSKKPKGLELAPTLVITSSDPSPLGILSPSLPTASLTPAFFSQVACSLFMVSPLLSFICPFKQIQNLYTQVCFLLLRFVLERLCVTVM", "how_it_was_run": "as §1"}, "ETV2": {"biological_target": "T5, ETV2 (Homo sapiens, UniProt O00321 1-342)", "T5 sequence": "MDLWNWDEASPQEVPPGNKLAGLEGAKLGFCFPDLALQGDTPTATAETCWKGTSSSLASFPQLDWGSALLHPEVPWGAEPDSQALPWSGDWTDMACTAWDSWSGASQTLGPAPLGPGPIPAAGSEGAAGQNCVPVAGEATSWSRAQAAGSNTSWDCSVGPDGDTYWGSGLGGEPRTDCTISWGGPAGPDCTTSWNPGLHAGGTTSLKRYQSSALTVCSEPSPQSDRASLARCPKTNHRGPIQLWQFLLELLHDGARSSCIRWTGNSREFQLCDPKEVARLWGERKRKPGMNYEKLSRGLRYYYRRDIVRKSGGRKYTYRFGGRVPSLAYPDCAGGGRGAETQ", "how_it_was_run": "as §1"}, "ELF3": {"biological_target": "T6, ELF3 (Homo sapiens, UniProt P78545 1-371)", "T6 sequence": "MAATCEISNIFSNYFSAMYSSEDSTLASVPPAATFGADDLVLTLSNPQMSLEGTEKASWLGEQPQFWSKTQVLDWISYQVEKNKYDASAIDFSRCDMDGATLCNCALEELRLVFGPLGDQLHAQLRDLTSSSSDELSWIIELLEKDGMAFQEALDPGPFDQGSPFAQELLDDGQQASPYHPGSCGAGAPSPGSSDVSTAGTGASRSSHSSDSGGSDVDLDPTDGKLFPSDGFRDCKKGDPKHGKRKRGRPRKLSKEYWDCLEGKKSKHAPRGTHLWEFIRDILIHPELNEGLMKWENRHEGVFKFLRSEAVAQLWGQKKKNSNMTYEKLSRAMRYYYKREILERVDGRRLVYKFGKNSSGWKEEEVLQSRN", "how_it_was_run": "as §1"}, "CRX": {"biological_target": "CRX (Homo sapiens, UniProt O43186 1-299)", "sequence (O43186 whole entry)": "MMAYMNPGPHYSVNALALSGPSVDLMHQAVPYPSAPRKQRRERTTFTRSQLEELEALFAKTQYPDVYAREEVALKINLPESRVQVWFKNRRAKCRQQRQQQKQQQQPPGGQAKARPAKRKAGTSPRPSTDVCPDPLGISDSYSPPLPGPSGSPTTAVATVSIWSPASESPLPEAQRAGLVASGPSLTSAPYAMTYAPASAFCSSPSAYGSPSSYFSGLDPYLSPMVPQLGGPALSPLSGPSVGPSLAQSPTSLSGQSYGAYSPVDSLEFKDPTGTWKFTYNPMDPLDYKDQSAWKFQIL", "how_it_was_run": "as §1"}, "ERF": {"biological_target": "T7, ERF (Homo sapiens, UniProt P50548 1-548)", "T7 sequence": "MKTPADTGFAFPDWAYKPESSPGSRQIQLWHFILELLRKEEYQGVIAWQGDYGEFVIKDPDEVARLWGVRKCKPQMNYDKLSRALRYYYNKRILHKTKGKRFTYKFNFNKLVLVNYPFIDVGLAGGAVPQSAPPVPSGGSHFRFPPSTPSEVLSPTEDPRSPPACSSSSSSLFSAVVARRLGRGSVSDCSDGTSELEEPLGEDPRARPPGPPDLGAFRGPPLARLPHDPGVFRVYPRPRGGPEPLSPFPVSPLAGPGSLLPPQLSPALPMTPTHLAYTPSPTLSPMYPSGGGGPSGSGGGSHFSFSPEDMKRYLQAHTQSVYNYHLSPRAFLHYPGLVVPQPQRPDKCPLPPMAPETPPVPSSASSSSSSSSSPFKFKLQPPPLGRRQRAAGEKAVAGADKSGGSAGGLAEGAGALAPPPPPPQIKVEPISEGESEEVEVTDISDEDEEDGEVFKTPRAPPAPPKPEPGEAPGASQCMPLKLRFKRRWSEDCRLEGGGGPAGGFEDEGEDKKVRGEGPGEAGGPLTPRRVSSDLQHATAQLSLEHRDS", "how_it_was_run": "as §1"}, "SPDEF": {"biological_target": "T8, SPDEF (Homo sapiens, UniProt O95238 1-335)", "T8 sequence": "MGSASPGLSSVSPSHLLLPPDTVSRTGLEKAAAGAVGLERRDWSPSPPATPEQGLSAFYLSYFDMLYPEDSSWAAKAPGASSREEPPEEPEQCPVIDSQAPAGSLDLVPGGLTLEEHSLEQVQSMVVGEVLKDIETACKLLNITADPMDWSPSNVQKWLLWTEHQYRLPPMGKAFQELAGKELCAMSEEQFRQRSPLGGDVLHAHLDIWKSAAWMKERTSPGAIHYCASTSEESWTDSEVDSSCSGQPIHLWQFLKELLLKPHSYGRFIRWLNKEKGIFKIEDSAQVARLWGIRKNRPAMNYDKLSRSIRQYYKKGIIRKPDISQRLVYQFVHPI", "how_it_was_run": "as §1"}, "ETV7": {"biological_target": "T9, ETV7 (Homo sapiens, UniProt Q9Y603 1-341)", "T9 sequence": "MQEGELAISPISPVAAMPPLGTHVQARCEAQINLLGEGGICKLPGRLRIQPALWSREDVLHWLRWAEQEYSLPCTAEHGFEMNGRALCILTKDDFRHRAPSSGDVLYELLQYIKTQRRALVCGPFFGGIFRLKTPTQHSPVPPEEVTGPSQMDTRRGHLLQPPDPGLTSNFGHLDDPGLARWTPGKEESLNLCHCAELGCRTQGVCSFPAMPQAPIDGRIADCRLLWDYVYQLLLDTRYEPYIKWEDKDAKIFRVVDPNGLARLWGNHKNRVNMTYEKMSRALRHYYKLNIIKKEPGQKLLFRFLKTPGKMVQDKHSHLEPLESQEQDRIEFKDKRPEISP", "how_it_was_run": "as §1"}, "ETV3": {"biological_target": "T10, ETV3 (Homo sapiens, UniProt P41162-2 1-143)", "T10 sequence": "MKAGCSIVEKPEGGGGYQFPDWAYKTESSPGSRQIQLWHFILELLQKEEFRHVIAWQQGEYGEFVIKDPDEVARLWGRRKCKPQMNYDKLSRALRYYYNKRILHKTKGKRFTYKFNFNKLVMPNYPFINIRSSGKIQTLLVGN", "how_it_was_run": "as §1"}, "FEV": {"biological_target": "T11, FEV (Homo sapiens, UniProt Q99581 1-238)", "T11 sequence": "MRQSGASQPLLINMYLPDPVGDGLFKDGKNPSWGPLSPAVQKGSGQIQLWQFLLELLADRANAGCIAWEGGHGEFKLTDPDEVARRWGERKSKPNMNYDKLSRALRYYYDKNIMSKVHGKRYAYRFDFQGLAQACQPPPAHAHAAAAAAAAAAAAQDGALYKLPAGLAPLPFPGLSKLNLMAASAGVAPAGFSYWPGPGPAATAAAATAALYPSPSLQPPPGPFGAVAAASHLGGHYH", "how_it_was_run": "as §1"}, "ETV6": {"biological_target": "ETV6 (Homo sapiens, UniProt P41212 1-452)", "sequence (P41212 whole entry)": "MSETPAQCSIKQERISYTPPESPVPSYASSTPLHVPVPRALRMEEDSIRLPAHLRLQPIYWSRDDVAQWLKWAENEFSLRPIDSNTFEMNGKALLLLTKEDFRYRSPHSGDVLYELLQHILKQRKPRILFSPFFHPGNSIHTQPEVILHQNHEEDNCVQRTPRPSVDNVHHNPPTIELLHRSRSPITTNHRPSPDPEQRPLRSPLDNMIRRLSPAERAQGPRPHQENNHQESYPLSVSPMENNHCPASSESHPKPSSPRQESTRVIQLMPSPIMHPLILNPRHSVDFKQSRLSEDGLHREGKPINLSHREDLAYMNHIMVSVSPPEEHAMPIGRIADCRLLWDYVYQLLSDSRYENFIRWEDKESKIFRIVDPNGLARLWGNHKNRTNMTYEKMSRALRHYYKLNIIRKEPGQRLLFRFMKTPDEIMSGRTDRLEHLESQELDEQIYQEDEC", "how_it_was_run": "as §1"}}, "data": [{"sequence": "TAACGT", "values": [{"measurement": "binding signal", "setting": "ELK1", "result": "1.02 fold enrichment (6-mer frequency, TF over GST control)"}, {"measurement": "binding signal", "setting": "ELF1", "result": "1.01 fold enrichment (6-mer frequency, TF over GST control)"}, {"measurement": "binding signal", "setting": "EHF", "result": "1.02 fold enrichment (6-mer frequency, TF over GST control)"}, {"measurement": "binding signal", "setting": "SPI1", "result": "1.03 fold enrichment (6-mer frequency, TF over GST control)"}, {"measurement": "binding signal", "setting": "ELK3", "result": "1.08 fold enrichment (6-mer frequency, TF over GST control)"}, {"measurement": "binding signal", "setting": "ELF4", "result": "1.01 fold enrichment (6-mer frequency, TF over GST control)"}, {"measurement": "binding signal", "setting": "ELK4", "result": "1.06 fold enrichment (6-mer frequency, TF over GST control)"}, {"measurement": "binding signal", "setting": "ETV2", "result": "1.02 fold enrichment (6-mer frequency, TF over GST control)"}, {"measurement": "binding signal", "setting": "ELF3", "result": "1.06 fold enrichment (6-mer frequency, TF over GST control)"}, {"measurement": "binding signal", "setting": "CRX", "result": "1.16 fold enrichment (6-mer frequency, TF over GST control)"}, {"measurement": "binding signal", "setting": "ERF", "result": "1.07 fold enrichment (6-mer frequency, TF over GST control)"}, {"measurement": "binding signal", "setting": "SPDEF", "result": "1.05 fold enrichment (6-mer frequency, TF over GST control)"}, {"measurement": "binding signal", "setting": "ETV7", "result": "1.01 fold enrichment (6-mer frequency, TF over GST control)"}, {"measurement": "binding signal", "setting": "ETV3", "result": "1.04 fold enrichment (6-mer frequency, TF over GST control)"}]}, {"sequence": "CTGAGG", "values": [{"measurement": "binding signal", "setting": "ELK4", "result": "1.02 fold enrichment (6-mer frequency, TF over GST control)"}]}, {"sequence": "GCCACC", "values": [{"measurement": "binding signal", "setting": "FEV", "result": "1.01 fold enrichment (6-mer frequency, TF over GST control)"}, {"measurement": "binding signal", "setting": "ELF4", "result": "1 fold enrichment (6-mer frequency, TF over GST control)"}, {"measurement": "binding signal", "setting": "ELK4", "result": "1.03 fold enrichment (6-mer frequency, TF over GST control)"}]}, {"sequence": "AGGTAC", "values": [{"measurement": "binding signal", "setting": "ELF4", "result": "1.01 fold enrichment (6-mer frequency, TF over GST control)"}]}, {"sequence": "GTTGAA", "values": [{"measurement": "binding signal", "setting": "ELK4", "result": "1.01 fold enrichment (6-mer frequency, TF over GST control)"}]}, {"sequence": "GTCACC", "values": [{"measurement": "binding signal", "setting": "ELF4", "result": "1.01 fold enrichment (6-mer frequency, TF over GST control)"}]}, {"sequence": "AACGGT", "values": [{"measurement": "binding signal", "setting": "ELK1", "result": "1.06 fold enrichment (6-mer frequency, TF over GST control)"}, {"measurement": "binding signal", "setting": "ELF4", "result": "1.03 fold enrichment (6-mer frequency, TF over GST control)"}, {"measurement": "binding signal", "setting": "ETV2", "result": "1.05 fold enrichment (6-mer frequency, TF over GST control)"}, {"measurement": "binding signal", "setting": "ETV6", "result": "1.01 fold enrichment (6-mer frequency, TF over GST control)"}]}]}
